Experimental data: article PMC4336329 (PLoS ONE, 2015)
Out of some 310,000 compounds screened, about 14,000 (4.5%) showed an effect of 50% or more. The effect is printed as a negative number. The sample as a whole holds a higher share of strong results than the screen did.

biological target: human ether-à-go-go-related gene (hERG) potassium channel (human, UniProt Q12809); experiment: primary screen, population patch clamp on CHO cells stably expressing hERG; higher = less effect of the substance
Sequence (Q12809 whole entry, looked up): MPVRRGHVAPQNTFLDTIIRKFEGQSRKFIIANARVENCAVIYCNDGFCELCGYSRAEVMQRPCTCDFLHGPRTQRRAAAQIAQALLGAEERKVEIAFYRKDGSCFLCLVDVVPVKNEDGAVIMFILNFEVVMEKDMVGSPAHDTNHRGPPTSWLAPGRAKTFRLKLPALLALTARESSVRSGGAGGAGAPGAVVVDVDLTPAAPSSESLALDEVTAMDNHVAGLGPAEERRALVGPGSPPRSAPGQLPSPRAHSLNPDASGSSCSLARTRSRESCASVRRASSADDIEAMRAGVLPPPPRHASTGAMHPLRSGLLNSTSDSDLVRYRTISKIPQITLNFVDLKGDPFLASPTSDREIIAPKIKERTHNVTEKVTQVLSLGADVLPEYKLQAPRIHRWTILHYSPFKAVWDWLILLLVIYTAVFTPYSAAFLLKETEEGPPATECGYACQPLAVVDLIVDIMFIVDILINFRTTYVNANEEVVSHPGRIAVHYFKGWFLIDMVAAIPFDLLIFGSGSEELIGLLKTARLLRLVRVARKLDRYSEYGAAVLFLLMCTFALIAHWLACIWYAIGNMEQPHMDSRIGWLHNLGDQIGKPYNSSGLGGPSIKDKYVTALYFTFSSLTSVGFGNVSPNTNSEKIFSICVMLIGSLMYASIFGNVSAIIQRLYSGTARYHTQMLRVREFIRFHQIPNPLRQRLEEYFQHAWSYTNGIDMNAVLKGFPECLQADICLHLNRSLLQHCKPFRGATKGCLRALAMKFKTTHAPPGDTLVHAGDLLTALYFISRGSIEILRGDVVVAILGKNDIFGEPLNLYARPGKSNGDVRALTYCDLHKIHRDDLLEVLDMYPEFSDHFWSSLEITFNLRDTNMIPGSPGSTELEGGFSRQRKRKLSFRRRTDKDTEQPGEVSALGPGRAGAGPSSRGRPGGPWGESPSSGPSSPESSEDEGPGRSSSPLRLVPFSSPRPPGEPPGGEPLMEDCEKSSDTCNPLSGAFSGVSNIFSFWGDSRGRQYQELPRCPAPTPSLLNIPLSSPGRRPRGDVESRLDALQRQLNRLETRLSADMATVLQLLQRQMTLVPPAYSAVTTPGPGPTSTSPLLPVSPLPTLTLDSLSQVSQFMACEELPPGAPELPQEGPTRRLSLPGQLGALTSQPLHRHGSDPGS
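Further: peak tail current of the secondary pulse compared with the same well before compound.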

Structure (SMILES) | hERG current change (%, negative = inhibition) at 10uM
O=C(CN1C(=O)NC2(CCCC2)C1=O)N1CCN(S(=O)(=O)c2ccccc2F)CC1 | 22.3%
COC(=O)c1ccc(NC(=O)c2c(C(=O)Nc3ccccc3)sc3nc(C)cc(=O)n23)cc1 | 15.3%
O=C(Nc1ccnn1C1CCN(C/C=C/c2ccccc2)CC1)c1cccc(F)c1 | -70.9%
Cc1cc(C(=O)OCC(=O)Nc2cc(C(F)(F)F)ccc2N2CCOCC2)c(C)o1 | -0.421%
CC1(C)CC(=O)C2=C(C1)NC(=O)NC2c1ccc(Cl)cc1 (stereo not drawn) | 17.3%
CCCCCCCC(=O)NNC(=O)c1ccc([N+](=O)[O-])cc1 | -20.6%
c1ccc(-n2nnnc2NC2CCCCC2)cc1 | 11%
CCOc1ccc(C2=CSC3=NCCN23)cc1[N+](=O)[O-] | -75.5%
Cn1c(SCC(=O)Nc2ccc3[nH]c(=O)[nH]c3c2)nnc1-c1ccc(F)cc1 | 7.63%
CC(C)CN1CCC(=O)N(CCSc2ccc(Br)cc2)CC1 | -61.3%
O=C(CN1CCN(Cc2ccc(Cl)cc2)C1=O)NCCCN1CCN(c2ccc(F)cc2)CC1 | -81%
CC1(C)CC(=O)C=C(Nc2cccc(F)c2)C1 | 17%
O=S(=O)(Nc1nc2ccccc2nc1N1CCc2ccccc2C1)c1ccc(Cl)cc1 | 7.74%
O=C(CN1CCOCC1)Nc1ccccc1Sc1ccc(Cl)cc1 | -44.1%
COC(=O)c1ccccc1OCC(=O)N1CCN(c2ccc(F)cc2)CC1 | -44.9%
COCCN(CC1CCCN(C2Cc3ccccc3C2)C1)C(=O)CCC(N)=O (stereo not drawn) | -75.1%
CCN1/C(=C/c2ccc3ccc(C)cc3[n+]2CC)Sc2ccccc21.[I-] | -81.1%
O=C(C1CCC1)N1CCN(S(=O)(=O)c2ccc(Br)cc2Cl)CC1 | -21.8%
CC(OC(=O)c1cccc(S(=O)(=O)Nc2ccccc2F)c1)C(=O)NCc1ccc2c(c1)OCO2 (stereo not drawn) | 12.8%
O=C(NC1CC(=O)c2sccc21)c1ccc(Cl)cc1Cl (stereo not drawn) | -35.6%
O=C(NCC(=O)N(CCN1CCOCC1)C(C(=O)NC1CCCC1)c1cccnc1)c1cccs1 (stereo not drawn) | 13.1%
O=C(OCc1nc2ccsc2c(=O)[nH]1)c1ccc(Cl)s1 | -5.59%
COc1ccc(NC(=O)C2CCCN(CCCc3ccccc3)C2)cc1OCC(C)C.O=C(O)/C=C/C(=O)O (stereo not drawn) | -52.1%
Cc1nonc1CN(C)C(=O)c1cc(COc2ccc(F)cc2Cl)on1 | -4.29%
COc1ccc(S(=O)(=O)N2CCN(CC(=O)Nc3cccc(F)c3)CC2)cc1 | -54.1%
NC(=O)C1CCN(C(=O)c2ccc(OCC(=O)Nc3cccc(C(F)(F)F)c3)cc2)CC1 | 1.96%
CS/C(=N\NC(N)=O)c1ccccc1 | -8.24%

Structure (SMILES) | hERG current change (%, negative = inhibition) at 10uM
CCn1c(N2CCN(C(=S)Nc3ccc(OC)cc3)CC2)nc2ccccc21 | -68.3%
O=C(CSc1nnc(NC(=O)c2ccccc2F)s1)NC1CC1 | 19.2%
O=C(Nc1ccccc1N1CCN(C(=O)c2ccc(Cl)cc2)CC1)c1cc2ccccc2o1 | -2.33%
O=[N+]([O-])c1ccccc1/C=C/C=N/Nc1ccc(S(=O)(=O)Nc2ccc(Cl)cc2)cc1[N+](=O)[O-] | 20.8%
COCCOC(=O)c1c(C)oc2ccc(O)c(CN3CCC(C)CC3)c12 | -29.8%
CCCNC(=O)c1cccc(NC(=O)C(C)C)c1 | -25.4%
O=C(COc1ccccc1)N1CCN(C(=O)c2cccs2)CC1 | -13.4%
CCOc1cccc(C(=O)NC(=S)Nc2ccc(N3CCN(CC)CC3)cc2)c1 | -72.1%
CC(=O)c1cnc(Oc2cc(Cl)ccc2Cl)nc1C | 0.763%
CCO[C@H]1OC(C(=O)NCc2ccccc2)=C[C@@H](c2ccccc2)[C@@H]1CCCO | -19.6%
CCN(CC(=O)NCc1ccc(F)cc1)C(=O)c1ccc(Cl)cc1 | -23.7%
CCOc1ccc(C(=O)Nc2ccc(C(F)(F)F)n(C)c2=O)cc1 | 14.5%
Cc1cccc(OCC(O)CN2C(C)(C)CC(O)CC2(C)C)c1 (stereo not drawn) | -33.2%
NNC(=O)c1ccc(Cn2cc(Br)cn2)cc1 | -2.07%
O=C(C1=C[C@@H](c2coc3ccccc3c2=O)C[C@@H](OCCCCO)O1)N1CCN(Cc2ccccc2)CC1 | -57.9%
CNC(=O)COC(=O)CCC(=O)c1ccc(Cl)cc1 | 7.45%
Cc1cc2ncn(CC(C)C)c2cc1C | -3.79%
NC(=O)C1CCN(c2cc(Cl)ccc2[N+](=O)[O-])CC1 | 3.89%
CCCOc1ccc(C(=O)CCC(=O)OCC(=O)Nc2ccc(Oc3ccccc3)cc2)cc1 | -13.3%
COc1ccc(CN2C(=O)CCC(C(=O)O)C2c2ccccc2)cc1 (stereo not drawn) | 25.6%
C=CCc1ccc(OCC(O)CN2CCC(Cc3ccccc3)CC2)c(OC)c1.Cl (stereo not drawn) | -77.5%
O=C(CCN1C(=O)[C@@H]2Cc3ccccc3CN2C1=O)Nc1cccc(F)c1 | -13.8%
Br.COc1c2c(cc3c1OCO3)CCN(C)C2 | 0.899%
Cc1ccccc1OCCC(=O)OCC(=O)NCCNC(=O)COC(=O)CCOc1ccccc1C | 4.47%
Cc1cccc(OCC(O)CN2CCOCC2)c1.Cl (stereo not drawn) | 10.9%
CN(CCOc1ccc(Br)cc1)CC(O)COc1ccc(C#N)cc1 (stereo not drawn) | -16.3%
COC(=O)c1ccc(CSc2nc(C)nc3c2c(=O)n(C)c(=O)n3C)o1 | 14.7%
